Calls of active or inactive are those of the source. How the calls were made is not given here.
Assay: S. typhi GFP reporter counter-screen inhibition, late-stage follow-up, counter-screen for PhoP regulon inhibitor project, round 4, purified and synthesized compounds (AID 449734)
Settings: fluorescence, 4 h; series mostly up to 150 µM; inhibition: at the top concentration
With `S=C(NCc1ccc(Cl)cc1)Nc1ccccc1I` the “inhibition” value was 12.1% (inactive). In the case of `S=C(NCc1ccc(Cl)cc1)NN1CCOCC1`, the “inhibition” value is reported as 12.6% (inactive). With `Cc1ccccc1NC(=O)N1CCCN(Cc2ccccc2F)C1` the “inhibition” value was -6.81% (inactive). In the case of `O=C(Nc1ccc(Cl)cc1)N1CCCN(Cc2cccc(F)c2)C1`, the “inhibition” value is reported as 19.6% (inactive). For `S=C(NCc1ccc(Cl)cc1)Nc1cccc(Br)c1`, the “inhibition” value was -14.7% (inactive). With `FC(F)(F)c1ccccc1NC(=S)NCc1ccc(Cl)cc1` the “inhibition” value was -7.95% (inactive). For `S=C(NCc1ccccc1)NCc1ccc(Cl)cc1`, the “inhibition” value was -13.1% (inactive). For `S=C(NCc1ccc(Cl)cc1)NC1CCOCC1`, the “inhibition” value was -9.07% (inactive). In the case of `COc1cccc(CNC(=S)Nc2ccncc2)c1`, the “inhibition” value is reported as -2.42% (inactive). With `S=C(NCc1ccc(Cl)cc1)Nc1ccc(I)cc1` the “inhibition” value was 11% (inactive). For `O=C(Nc1ccc(Cl)cc1)N1CCCN(Cc2cccc(Br)c2)C1`, the “inhibition” value was -5.63% (inactive). For `O=C(NC1CCCCC1)N1CCCN(Cc2ccccc2F)C1`, the “inhibition” value was 6.2% (inactive). With `S=C(NCc1ccc(Cl)cc1)Nc1ccccn1` the “inhibition” value was 13.4% (inactive). In the case of `CN1CCN(C(=S)NCc2ccc(Cl)cc2)CC1`, the “inhibition” value is reported as 8.07% (inactive). With `S=C(NCc1ccc(Cl)cc1)Nc1ccncn1` the “inhibition” value was 14.1% (inactive). With `S=C(NCc1ccc(Cl)cc1)Nc1ccccc1Br` the “inhibition” value was 16.4% (inactive). For `O=C(Nc1ccc(Cl)cc1)N1CCN(Cc2ccccc2F)C1`, the “inhibition” value was 3.54% (inactive). For `N#Cc1ccc(CN2CCCN(C(=O)Nc3ccc(Cl)cc3)C2)cc1`, the “inhibition” value was -2.57% (inactive). For `S=C(NCc1ccc(Cl)cc1)NC1CCCCC1`, the “inhibition” value was 7.75% (inactive). In the case of `FC(F)(F)c1ccc(NC(=S)NCc2ccc(Cl)cc2)cc1`, the “inhibition” value is reported as -2.86% (inactive).
